Screening results: PubChem, National Center for Advancing Translational Sciences (NCATS)
The sample as a whole holds a higher share of hits than the screen did.
Cruzain noTriton: cruzain (T. cruzi) inhibition without detergent. P25779. purified cruzain, Z-FR-AMC fluorescence, no detergent. Potency, µM, without a hit: max response, negative = inhibition, usual class: inhibitors. 2.3% of 200,000 active. AID 1476;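 further: plate controls were enzyme without inhibitor for no effect and buffer without enzyme for full effect; nearly all actives have a fitted effect of over 40% in size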
Target sequence (P25779 123-467 limits assumed): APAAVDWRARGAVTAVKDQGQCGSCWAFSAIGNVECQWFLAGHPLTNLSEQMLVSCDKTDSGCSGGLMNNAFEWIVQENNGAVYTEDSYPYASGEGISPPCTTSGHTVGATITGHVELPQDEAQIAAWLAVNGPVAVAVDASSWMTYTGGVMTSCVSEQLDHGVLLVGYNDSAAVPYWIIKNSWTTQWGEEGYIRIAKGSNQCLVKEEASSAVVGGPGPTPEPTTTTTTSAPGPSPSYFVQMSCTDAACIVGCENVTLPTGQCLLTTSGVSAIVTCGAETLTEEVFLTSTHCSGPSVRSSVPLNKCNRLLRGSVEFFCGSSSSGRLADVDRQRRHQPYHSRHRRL
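Purified cruzain at 1.5 nM, pre-incubated 15 min with compound at room temperature in 100 mM sodium acetate pH 5.5, 5 mM DTT, 0.00005% Triton X-100. Reaction started with 2 uM Z-FR-AMC; AMC fluorescence increase over 60 s gives rate.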
NS1 function inh: influenza NS1 inhibition. Potency, µM (top dose mostly 46.1 µM), without a hit: top-dose activity, positive = more growth. AID 2326. 0.4% of 270,000 active; calls by dose curve; further: actives are rising curves; nearly all actives have a fitted effect of over 50% in size
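A cell-based growth assay was used: compounds that relieve NS1-induced slow growth of budding yeast raise OD600. Assay medium was yeast nitrogen base with ammonium sulphate and -URA supplement, pH 6.0, with 2% galactose.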
Cruzain Triton: inhibitors of Trypanosoma cruzi cruzain with detergent. purified cruzain, Z-FR-AMC fluorescence, 0.01% Triton. Potency, µM, for the others: max response, negative = inhibition, hits mostly inhibitors. 0.43% of 200,000 active;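 further: plate controls were neutral wells for no effect and buffer without enzyme for full effect; nearly all actives have a fitted effect of over 40% in size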
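Purified cruzain (1.5 nM final) was preincubated with compounds for 15 min at room temperature in 100 mM sodium acetate pH 5.5, 5 mM DTT, 0.01% Triton X-100. Reaction started with 2 uM Z-FR-AMC; AMC fluorescence change over 60 s gave activity.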
Starred values were filed as active, the others as inactive; ? = inconclusive; · = no result shown. Unless noted, the call rests on the fitted dose curve; in most records, active means well fitted curve in the direction sought with a large enough effect; inconclusive means small, poorly fitted or top-dose-only effect, or another doubt; inactive means no such curve, though single readings can be large; an effect the other way counts as inactive or inconclusive. Potency means the concentration at half of the fitted maximal effect.

SMILES	Cruzain noTriton	NS1 function inh	Cruzain Triton
Cc1c(CC=C(Cl)Cl)c(=O)[nH]c2c(C)cccc12	2.5µM*	-7%	0%
NC(=O)[C@@H]1CCCNC1	7%	6%	4%
CCC(C)C(=O)Nc1nc(C)c(-c2csc(Nc3cc(OC)ccc3OC)n2)s1 (stereo not drawn)	-20%	17%	-6%
CC1CCCc2sc3nc(SCC(=O)c4ccc(Br)cc4)nc(N)c3c21 (stereo not drawn)	10µM*	·	-3%
Cc1csc(NC(=O)CSc2nnc(NC(=O)COc3ccccc3)s2)n1	7.9µM*	?	2%
COc1ccc(Cl)cc1NC(=O)c1nn(C)c2c1CS(=O)(=O)c1ccccc1-2	8%	·	-1%
O=C(CCN1CCN(c2ccccc2F)CC1)c1ccc(Br)cc1	?	-95%	14µM*
CCc1ccc(N2C(=O)N(CC(=O)C(C)(C)C)c3ccccc3S2(=O)=O)cc1	-1%	·	2%
COc1ccc(-c2cc(C(=O)Nc3ccc(C)cc3)no2)cc1	20µM*	-1%	1%
O=C(CSc1nc2ccccc2[nH]1)c1ccc(Cl)s1	10µM*	3%	-4%
CCCN1C(=O)C2(c3ccccc31)c1c(oc3ccccc3c1=O)C(=O)N2CCO (stereo not drawn)	-3%	·	1%
COC(=O)c1c(-c2cccs2)csc1NC(=O)COc1c(C)ccc(C)c1C	25µM*	·	-8%
COc1ccccc1CN(Cc1cc2cc(C)ccc2[nH]c1=O)Cc1nnnn1Cc1ccco1	-8%	5%	-20%
CCCCOCC1CO1 (stereo not drawn)	5%	·	-2%
CCC(=O)Nc1nnc(-c2cccs2)s1	·	-7%	·
CC1=C(C(=O)Nc2cccnc2)C(c2cccc(Br)c2)n2nc(SCc3ccccc3)nc2N1 (stereo not drawn)	-3%	·	0%
CC(C)(C)NC(=O)c1nc2ccccc2s1	2%	-7%	3%
CCCOc1ccc(-c2nn(-c3ccccc3)cc2/C=C2\SC(=S)N(C3CCS(=O)(=O)C3)C2=O)cc1 (stereo not drawn)	4µM*	5%	2%
N/C(=N\c1nc(CSc2ccc(Cl)cc2)cc(=O)[nH]1)Nc1cccc2ccccc12	10µM*	5%	-4%
O=C(Nc1nc(-c2ccc(F)c(F)c2)cs1)c1ccc(OCC2CCCO2)cc1 (stereo not drawn)	?	11%	-5%
CNc1ncc(C(=O)c2ccc(Cl)c(Cl)c2)s1	-11%	-42%	-9%
O=C(COc1ccc(/C=N/NC(=O)c2cc3ccccc3o2)cc1Br)Nc1ccccc1	10µM*	16%	25µM*
Cc1ccc(Cn2c(C(=O)Nc3cccc(Cl)c3)cc3sccc32)cc1	25µM*	·	-5%
O=C(NCc1ccccc1)c1ccc2c(c1)N(Cc1ccccc1F)C(=O)c1ccccc1S2=O (stereo not drawn)	?	·	-1%
Cc1ccc2[nH]c(C)c(CCNC(=O)c3cc4cc(Br)ccc4oc3=O)c2c1	1%	·	-4%
SMILES	Cruzain noTriton	NS1 function inh	Cruzain Triton
Cc1ccccc1-c1nc(-n2ccnc2)c2ccccc2n1	6%	·	-6%
O=C(O)c1cc(N/N=C/c2ccc3c(c2)OCCO3)ccc1Cl	-1%	15%	-8%
COc1cc2c(cc1NC(=S)Nc1cccc(C(F)(F)F)c1)oc1ccccc12	16µM*	-2%	-8%
CN(C)C(=O)c1ccc(-c2nccc(N(C)Cc3ccco3)n2)cc1	4%	·	3%
COc1ccc(N2CCN(S(=O)(=O)CCNC(=O)c3c(F)cccc3Cl)CC2)cc1	10%	·	-1%
COc1ccc(Cn2c(=O)c3ccccc3n3c(-c4ccc(C)cc4)nnc23)cc1	-6%	·	-3%
O=S(=O)(c1ccc(F)cc1)N1CCn2c(nc3ccccc32)C1	5µM*	0%	18µM*
Cc1cc(C)cc(NC(=O)CN2C(=O)CCc3cc(S(=O)(=O)N4CCCCC4)ccc32)c1	6%	·	-5%
N/C(=N\O)c1cn([C@@H]2O[C@@H](CO)[C@H](O)[C@@H]2O)c2ncnc(NO)c12	1%	-5%	-1%
N#Cc1ccsc1NC(=O)CSc1ncnc2ccccc12	16µM*	19%	-8%
CNS(=O)(=O)c1cc(N(C)S(=O)(=O)c2ccc(C)cc2)c(C)cc1C	·	1%	·
NC(=O)CSc1oc(-c2ccco2)nc1S(=O)(=O)c1ccccc1	·	18%	·
Cc1nc(NC2CCCCC2)c2nc(-c3ccccc3)n(CCN3CCCC3)c2n1	-4%	·	-1%
Cc1ccc(CNC(=O)c2c(-c3ccccc3F)noc2C)o1	-17%	·	1%
Clc1ccccc1C1Nc2cccc3cccc(c23)N1	·	19%	·
